The structures appear in SMILES notation. Active and inactive are the calls of the source. Calls follow the shape of the dose curve; as a rule, active = well fitted curve in the direction sought with a large enough effect in the repeat runs; inconclusive = weak or mixed curves; inactive = flat fitted curve, though single readings scatter.
% is scaled to controls: 0 for no effect and ±100 for the full control effect.

A short description of this assay: qHTS assay to test for compound auto fluorescence at 460 nm (blue) in HepG2 cell free culture (AID 720685). As to conditions: Cell-free culture medium, blue autofluorescence 405/460 nm; series mostly up to 91.3 µM; fluorescence, % of fluorescent control: at the top concentration. The source says:
U.S. Tox21 Program National Center for Advancing Translational Sciences [NCATS] NIH Chemical Genomics Center [NCGC] U.S. Environmental Protection Agency [EPA] National Institutes of Environmental Health Sciences [NIEHS] National Toxicology Program [NTP] U.S. Food and Drug Administration [FDA] Tox21 Assay Overview: Compound auto fluorescence often interferes with screening of the compound library against various biological targets and signaling pathways. Some of these compounds may have fluorophoric properties. Such properties may interfere with the assay outputs resulting in false positives and/or negatives. To decrease such complications and ensure the compound activities are relevant in terms of biological response, the Tox21 10K compound library was screened for auto fluorescence. From the fluorophores used as reporter signals in our screening assays, the auto fluorescence equivalencies of compounds against three fluorophores have been evaluated: Triamterene, Fluorescein and Rose Bengal sodium for blue, green and red fluorescence, respectively. The fluorescence intensities were measured using Excitation/Emission wavelengths at 405/460nm, 485/535nm and 540/590nm for blue, green and red labels, respectively. This assay includes the blue fluorescence data.
Tox21 Assay Protocol Summary: 5 uL of culture medium (MEM containing 10% FBS) per well was dispensed into black wall/clear bottom 1536-well plates using a Multidrop Combi Dispenser (ThermoFisher Scientific, Waltham, MA). After 23 nL compound or DMSO vehicle was transferred into assay plate by a pintool work station (Kalypsys, San Diego, CA), fluorescence intensities in the assay plates were measured by an Envision (PerkinElmer, Shelton, CT) plate reader using three labels for measuring blue, green and red fluorescence at […] 460, 535 and 590nm respectively.
On the technique in general: Quantitative high-throughput screening tests each substance at several concentrations.
Turning to `CNC(C)Cc1ccc2c(c1)OCO2` (stereo not given), the “fluorescence, % of fluorescent control” value is 0.0186% [at 95.7 µM] (inactive).
Same read-out and setting: under `CC1(C)CN=C(NN=C(/C=C/c2ccc(C(F)(F)F)cc2)/C=C/c2ccc(C(F)(F)F)cc2)NC1` stands 0.0012% (inactive); under `COP(=S)(OC)Oc1cc(Cl)c(Br)cc1Cl`, -0.0117% (inactive).
The same measure, in the same setting: with `N#CC(Cl)Cl` the figure was -0.0951% (inactive); with `CSCCCN=C=S`, -0.0471% (inactive); with `CCN`, -0.0163% (inactive).
On the same count and under the same terms, with `O=c1[nH]c2ccccc2n1CCCN1CCC(n2c(=O)[nH]c3cc(Cl)ccc32)CC1` the figure was 0.111% [at 46 µM] (inactive).
In the case of `CC(=O)[O-].CC(=O)[O-].O.O.[Cd+2]`, the “fluorescence, % of fluorescent control” value is -0.0166% (inactive).
On the same count and under the same terms, under `CC(C)CC(C)Nc1ccc(Nc2ccccc2)cc1` (stereo not given) stands 0.0854% (inactive); under `CC(C)CC(C)N` (stereo not given), 0.0289% (inactive).
Same read-out and setting: with `CC(C)CCCCCCCOP(=O)(Oc1ccccc1)Oc1ccccc1` the figure was 0.0708% (inactive).
On the same count and under the same terms, under `Cc1cc(SCc2sc(-c3ccc(C(F)(F)F)c(F)c3)nc2C)ccc1OCC(=O)O` stands -0.0331% (inactive); under `CC(=O)c1cc(C(C)(C)C)cc2c1CCC2(C)C`, -0.018% (inactive).
`Clc1ccc(C(Cl)(Cl)Cl)c(Cl)c1`: the “fluorescence, % of fluorescent control” value was -0.0333% (inactive).
Same read-out and setting: with `Fc1ccc(Oc2ccnc3cc(Cl)cc(Cl)c23)cc1` the figure was 0.0093% (inactive); with `Oc1ccc(C2(c3ccc(O)cc3)CCCCC2)cc1`, 0.0092% (inactive); with `Clc1ccc(-c2ccc(Cl)c(Cl)c2Cl)c(Cl)c1Cl`, 0.51% (inactive).
For the compound `c1ccc2c(c1)[nH]c1cnccc12`, the “fluorescence, % of fluorescent control” value was 4.87% (inactive).
Same read-out and setting: under `CN(C)S(=O)(=O)N(SC(F)(Cl)Cl)c1ccccc1` stands -0.154% (inactive); under `CCc1nn(C)c(C(=O)NCc2ccc(C(C)(C)C)cc2)c1Cl`, -0.0225% (inactive).
The same measure, in the same setting: under `CCCCCCCCCCCCCC[P+](CCCCCC)(CCCCCC)CCCCCC` (tested in a mixture with another compound) stands 0.0182% (inactive); under `CCCN(CCC)CCc1c[nH]c2ccccc12`, 0.0978% (inactive).
As to `CCCCCCCCCC[N+](C)(C)CCCCCCCCCC`, the Potency result was “inactive”.
Take `C[C@@H]1CC[C@@]2(OC1)O[C@H]1[C@@H](O)[C@H]3[C@@H]4CC[C@H]5C[C@@H](O[C@@H]6O[C@H](CO)[C@H](O[C@@H]7O[C@H](CO)[C@@H](O)[C@H](O[C@@H]8OC[C@@H](O)[C@H](O)[C@H]8O)[C@H]7O[C@@H]7O[C@H](CO)[C@@H](O)[C@H](O[C@@H]8O[C@H](CO)[C@@H](O)[C@H](O)[C@H]8O)[C@H]7O)[C@H](O)[C@H]6O)[C@H](O)C[C@]5(C)[C@H]4CC[C@]3(C)[C@H]1[C@@H]2C`: the “fluorescence, % of fluorescent control” value is 0.0498% [at 95.7 µM] (inactive).
Regarding `[CH3][Hg][Cl]`, the “fluorescence, % of fluorescent control” value is 0.0038% (inactive).
On the same count and under the same terms, under `O=CC(Br)(Br)Br` stands 0.0446% (inactive).
The same measure, in the same setting: under `CCCCCCCCCCCCBr` stands 0.0709% (inactive); under `BrC(Br)Br`, 0.0546% (inactive).
The same measure, in the same setting: with `CC(=O)OC1(c2ccccc2)CCN(CCc2ccccc2)CC1` the figure was 0.0379% [at 95.7 µM] (inactive); with `N#CCCC(Br)(C#N)CBr` (stereo not given), 0.403% (inactive); with `CC(=O)/C=C/c1ccc2c(c1)OCO2`, 0.98% (inactive).
For the compound `BrCBr`, the “fluorescence, % of fluorescent control” value was 0.0055% [at 95.7 µM] (inactive).
Regarding `C[C@@H]1O[C@@H](O[C@@H]2C=C3CC[C@@H]4[C@H](CC[C@]5(C)[C@@H](c6ccc(=O)oc6)CC[C@]45O)[C@@]3(C)CC2)[C@H](O)[C@H](O)[C@H]1O`, the fluorescence, % of fluorescent control was 0.14% [at 18.6 µM] (inactive).
For `O=C(O)C1C2CCC(O2)C1C(=O)O` (stereo not given), the Potency entry was “inactive”.
For the compound `Cc1cc(C(C)(C)c2cc(C)c(O)c(C)c2)cc(C)c1O`, the “fluorescence, % of fluorescent control” value was 0.0899% (inactive).
As to `Fc1cccc(Cl)c1CCl`, the “fluorescence, % of fluorescent control” value was -0.0156% (inactive).
Regarding `COP(=O)(OC)SCn1c(=O)oc2cc(Cl)cnc21`, the “fluorescence, % of fluorescent control” value was -0.0289% (inactive).
In the case of `CC1CCC(C(C)C)C(OC(=O)c2ccccc2N)C1` (stereo not given), the Potency entry is “inactive”.
For `Clc1ccc(CSC(Cn2ccnc2)c2ccc(Cl)cc2Cl)cc1` (stereo not given), the fluorescence, % of fluorescent control was 0.0769% [at 18.6 µM] (inactive).
The same measure, in the same setting: with `FC(Cl)(Cl)Cl` the figure was -0.0284% (inactive).

The values above are taken from PubChem BioAssay (Tox21).
